Data as given in PubChem BioAssay (NCI).
“And” between values parts separate entries of the source, which are not always exact repeats. Equal entries are not always repeated. About 83,000 compounds went through this panel and 20% of them were active in at least one assay; those are over-represented in the sample as a whole.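 Cell lines were cultured in 96-well plates, exposed to a single compound concentration, and assessed for percent growth 48 hours later.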 The source made the active and inactive calls. Rule for the calls: active = growth percent below 10; inactive = the rest.

system: MDA-MB-468 breast; experiment: NCI-60 one-dose screen, 48 h (100 = growth as untreated, 0 = no growth, -100 = all killed); details: 10 µM unless noted

| SMILES | growth |
| --- | --- |
| NC(=NCCCCCCN=C(N)/N=C(\N)Nc1ccc(Cl)cc1)/N=C(\N)Nc1ccc(Cl)cc1 | -69% (active) |
| O=S(=O)(NCCCNc1cc(-c2c(-c3cccc(O)c3)nc3sccn23)ccn1)c1cccc(Cl)c1 | 37.2% (inactive) |
| CCCc1cc2cc(-n3nc(C)c4c3CC(C)(C)CC4=O)cc(NC3CCSCC3)c2c(=O)[nH]1 | 14.3% (inactive) |
| CC1(C)CN(CCNc2nccc(-c3c(-c4cccc(O)c4)nc4sccn34)n2)S(=O)(=O)N1 | 81% (inactive) |
| CC[C@]12C=CCN3CC[C@@]4(c5ccc(OC)cc5N(C)[C@H]4[C@@](O)(C(=O)OC)[C@@H]1OC(=O)CCC(=O)N[C@@H](Cc1c[nH]c4ccccc14)C(=O)OC)[C@@H]32 | -20.8% (active) |
| O=C(Nc1ccc(Oc2cccc(Cl)c2)c(Cl)c1)c1cnccn1 | 0.426% (active) |
| COc1ccc(-c2c3c(N)nc(-c4ccncc4)nc3nc3c2c(C)nn3-c2ccccc2)cc1 | 72.7% (inactive) |
| C=CCCC1(C)NC(=O)NC1=O (configuration not stated) | 99.3% (inactive) |
| CCOC(=O)c1nn(CC(O)c2ccccc2)c(NC(=O)Nc2cccc(F)c2)c1C (configuration not stated) | 94.6% (inactive) |
| NNc1ccc2ccccc2c1 | 83.7% (inactive) and 88.7% (inactive) |
| COC(=O)/C(CCC=C(C)C)=C1\[C@@H](OC(C)=O)C[C@@]2(C)[C@H]1C/C(=N/O)[C@H]1[C@@]3(C)CC/C(=N\O)[C@@H](C)[C@@H]3CC[C@@]12C | 96.8% (inactive) |
| CCCCNCC(O)c1cc(-c2ccc(C(F)(F)F)cc2)nc(-c2ccc(C(F)(F)F)cc2)c1 (configuration not stated) | -87.9% (active) |
| NC(=O)c1cc(-c2ccc3ncnc(N4CCc5cc(F)c(Cl)cc54)c3c2)cnc1N | -35.3% (active) |
| CCOC(=O)c1c(NC(=O)c2cccc(C(F)(F)F)c2)sc2c(CN3CCN(C)CC3)c(O)ccc12 | -2.41% (active) |
| O=C(O)c1ccc(S(=O)(=O)O)cc1 | 103% (inactive) |
| CC(C)(C)OC(=O)CC1(O)CCCCC1 | 94.5% (inactive) |
| Nc1cc(Br)c(-c2nnc(CCC(=O)c3nc4ccccc4[nH]3)o2)c(Br)c1 | 16.9% (inactive) |
| CC(=O)Nc1nc2c(c(N)c1C#N)C(c1cccc(Cl)c1)C1=C(CCCC1=O)N2c1sc2c(c1C#N)CCCC2 (configuration not stated) | 47.7% (inactive) |
| COC1=CC(=O)OC(c2ccc(OC)cc2)C1 (configuration not stated) | 112% (inactive) |
| CCOC(=O)c1ccc2n1CCCc1cnc(NC(C)=O)nc1-2 | 96.1% (inactive) |
| CCOc1ccc(-c2cnnn2-c2nonc2-n2cccc2)cc1 | 10.6% (inactive) |
| COc1cc(OC)cc(C2CC(=O)Nc3c2c(C)nn3-c2nc3ccccc3[nH]2)c1 (configuration not stated) | 46.6% (inactive) |
| COc1ccccc1/C=C/C1=C(C)CCC(c2ccccc2OC)C1C (configuration not stated) | 29.7% (inactive) |
| CN1CCN(c2ccc(C(=O)Nc3n[nH]c4ccc(Cc5cc(F)cc(F)c5)cc34)c(NC3CCOCC3)c2)CC1 | -72.3% (active) |
| O=C1Nc2ccccc2C2c3cccn3-c3ccccc3N12 (configuration not stated) | 47.8% (inactive) |
| CCCCCCCCNC(=O)c1ccc(Cn2c(CCCC)nc3c(N)nc4ccccc4c32)cc1 | -72.6% (active) |
| CCOC(=O)c1c(NCC(=O)Nc2ccc(Br)cc2)sc2c1CCCC2 | 7.05% (active) |
